Screens as filed in PubChem BioAssay.
FBW7 activator = activators of human E3 ligase FBW7; AlphaScreen FBW7–phospho-cyclin E peptide binding, activator screen; normalized activity (activation), % at 26.1 µM; hit rate 0.13% among 650,000; in the data active = normalized activity above about 1.9%;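 note: purified mutant Fbw7 with reduced substrate affinity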
Target sequence (Q969H0 whole entry, looked up): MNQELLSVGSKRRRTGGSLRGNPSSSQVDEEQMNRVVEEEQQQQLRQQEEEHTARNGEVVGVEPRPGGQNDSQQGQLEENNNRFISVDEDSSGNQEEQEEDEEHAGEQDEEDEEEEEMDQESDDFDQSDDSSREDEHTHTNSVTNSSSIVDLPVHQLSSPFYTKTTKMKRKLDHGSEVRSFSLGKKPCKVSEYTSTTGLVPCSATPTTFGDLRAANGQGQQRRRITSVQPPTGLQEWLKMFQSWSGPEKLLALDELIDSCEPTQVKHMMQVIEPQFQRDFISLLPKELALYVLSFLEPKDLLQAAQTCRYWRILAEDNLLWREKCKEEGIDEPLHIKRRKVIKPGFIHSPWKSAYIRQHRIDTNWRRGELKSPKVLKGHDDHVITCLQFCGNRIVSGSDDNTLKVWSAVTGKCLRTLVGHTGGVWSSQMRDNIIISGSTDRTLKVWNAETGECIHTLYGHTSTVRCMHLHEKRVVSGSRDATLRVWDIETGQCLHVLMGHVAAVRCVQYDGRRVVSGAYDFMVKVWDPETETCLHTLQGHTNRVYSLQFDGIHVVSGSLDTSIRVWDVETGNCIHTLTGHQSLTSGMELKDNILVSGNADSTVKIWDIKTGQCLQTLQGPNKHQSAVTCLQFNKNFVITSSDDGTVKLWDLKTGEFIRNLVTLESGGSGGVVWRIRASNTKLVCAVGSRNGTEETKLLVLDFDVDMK
TEAD-YAP inh = TEAD-YAP interaction inhibition | inhibition, % at 9.12 µM | hit rate 1.4% among 640,000 | HEK-TIYL cells, TEAD-Gal4/YAP UAS-luciferase luminescence; in the data active = inhibition above about 32%;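 note: 0% = median of test compound wells and 100% = reference inhibitor wells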
GPR151 activ = activators of human GPR151 | AID 1508602 | hit rate 1% among 650,000 | PathHunter beta-arrestin GPR151 cells, luminescence | activation, % at 11.2 µM; in the data active = activation above about 4.9%;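 note: 0% = median of compound wells and 100% = cells with positive control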
MITF primary = blocks human microphthalmia-associated transcription factor; AlphaScreen MITF homodimerization, bead proximity signal; hit rate 0.91% among 650,000; inhibition, % at 2.6 µM; in the data active = inhibition above about 50%;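 note: 0% = vehicle wells with protein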
GPR151 conf act = human GPR151 activation, confirmation screen; shares compounds with GPR151 activ; GPR151 PathHunter beta-arrestin cells, luminescence, 90 min; % of EA-reagent control over plate median; activation, % at 11.2 µM; 6,700 tested, under 10 active; AID 1508609;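 active = mean percent activation across replicates above the confirmation screen cutoff of 4.91%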
GPR119 ag = GPR119 activation, counter-screen for GPR151 activators; shares compounds with GPR151 activ; GPR119 PathHunter beta-arrestin cells, luminescence, 90 min; 0 = compound-well median, 100 = enzyme-acceptor control; activation, % at 11.2 µM; hit rate 0.3% among 6,700;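 active = mean percent activation in the counterscreen above 29.09%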;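 note: counterscreen on off-target GPR119 to flag nonselective hits from the GPR151 activator screen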
* marks the source's active call; other numbers are inactive results; / = not tested or not shown. This is a sample that favours compounds with a hit; in the whole collection about 3.4% have one here.

SMILES | FBW7 activator | TEAD-YAP inh | GPR151 activ | MITF primary | GPR151 conf act | GPR119 ag
CCCC(=O)Nc1nn2c(-c3cccc(OC)c3)nnc2s1 | 0 | -4 | 5.2* | 0 | 0 | -5
COc1ccccc1N1CCN(C2CCCN(C(=O)C3(C(N)=O)CC3)C2)CC1 (centres undefined) | 0 | -6 | 5.6* | 3 | 0 | 4
CCc1nc2sc(C(c3cccc(OC)c3)N3CCC(C(N)=O)CC3)c(O)n2n1 (centres undefined) | 0 | -2 | 5.8* | 6 | -1 | -4
Cc1ccc2cc(CN(CC3CCCO3)C(=O)C3CCC3)c3nnnn3c2c1 (centres undefined) | 0 | 12 | 8.4* | 4 | 4 | 8
Cc1[nH]n(-c2ccccc2)c(=O)c1C(c1cccc(Br)c1)c1c(C)[nH]n(-c2ccccc2)c1=O | -1 | 1 | -1 | 0 | / | /
COc1ccc2c(c1)O[C@H](c1ccc3c(c1)OCO3)C(OC(=O)NCc1ccc3c(c1)OCO3)C2=O (some centres undefined) | 0 | / | 10* | 3 | 1 | 1
COc1ccccc1NC(=O)CC(O)(C(F)(F)F)C(F)(F)F | 0 | 14 | 5.8* | 3 | 0 | 1
COc1cc(OC)c(OC)cc1CN1CCN(C2CCCC2)CC1 | 0 | -1 | -1 | 18 | / | /
O=C(N/N=C/C=C/c1ccccc1)c1ccccc1[N+](=O)[O-] | 0 | -1 | 4 | 8 | / | /
CCC(C)NCCOc1ccccc1I (centres undefined) | 0 | 8 | 5.4* | 23 | 0 | 4
CCOC(=O)c1cc(-c2cc(Cl)ccc2Cl)nc2c1c(=O)[nH]c(=O)n2C | 0 | -11 | -1 | 2 | / | /
COc1ccc(OC)c(C(=O)c2oc3ccc(Cl)cc3c2N)c1 | 0 | 50* | 6.3* | -5 | -1 | 0
COc1ccc(CN2C[C@@H]3C[C@@H](c4ccccc4C)N4CCC[C@@]34C2=O)cc1 | 0 | -6 | -2 | 4 | / | /
CN1CCN(CCCOc2ccc(C#N)cc2)CC1 | 0 | 13 | 0 | 2 | / | /
O=C(Nc1ccc(Br)cc1)c1ccc(N2C(=O)C3CCCCC3C2=O)cc1 (centres undefined) | 0 | -2 | 0 | -6 | / | /
CCN(CC)C(=O)c1ccc(Sc2ccc(Br)cc2)c([N+](=O)[O-])c1 | 0 | 5 | 1 | 3 | / | /
CCOC(=O)c1sc2ncn3c(-c4ccco4)nnc3c2c1C | 0 | -2 | -1 | 0 | / | /
COc1ccc(NC(=O)CCS(=O)(=O)c2ccc3c(c2)SCC(=O)N3)cc1Cl | 0 | -1 | 5.2* | 3 | 1 | 6
O=C1/C(=c2\sc3nc4ccccc4n3c2=O)c2ccccc2N1Cc1ccccc1 | 0 | -9 | 7.2* | 0 | 0 | -12
C=CCc1ccccc1OCCCN1CCOCC1 | 0 | 7 | 0 | 42 | / | /
CCOC(=O)c1c(NC(=O)COc2ccccc2Cl)sc(C(C)=O)c1C | 0 | -1 | 1 | -2 | / | /
CCN(CC)C(=O)C1CCCN(c2nc(NCc3nc4ccccc4[nH]3)c3ncn(C(C)C)c3n2)C1 (centres undefined) | 0 | 30 | 1 | -2 | / | /
CC(=O)N=c1nc(-c2ccccc2)n(-c2ccccc2)s1 | 0 | -16 | 6.9* | -11 | -1 | -10
C=C(C)CN(CC)C(=O)CC1C(=O)NCCN1CC1CCCCC1 (centres undefined) | 0 | 5 | -2 | 19 | / | /
N#Cc1ccc(OCC(=O)OCc2ccc(Br)cc2)cc1 | 0 | 1 | 0 | 13 | / | /
SMILES | FBW7 activator | TEAD-YAP inh | GPR151 activ | MITF primary | GPR151 conf act | GPR119 ag
CCCCCC1CCC(C2CCC(c3nc(-c4ccc([N+](=O)[O-])cc4)no3)CC2)CC1 (centres undefined) | 0 | 9 | 0 | 13 | / | /
O=C(/C=C/c1ccccc1)Nc1ccc(F)c(Cl)c1 | 0 | -78 | -2 | -11 | / | /
CCOC(=O)COc1ccc(/C=C2/NC(=O)NC2=O)cc1OC | 0 | 4 | 2 | -7 | / | /
O=C(NS(=O)(=O)c1ccccc1)c1ccccc1O | 0 | 2 | 5.6* | -11 | 0 | -5
O=C(N/N=C/c1cccc(O)c1)c1cccnc1 | 0 | -1 | 5.8* | 6 | -1 | -11
COc1ccc(C(=O)NNC(=O)C(=O)N2CCCC2)cc1OC | 0 | -6 | 5.6* | 7 | 1 | 18
COc1cc(S(=O)(=O)N(Cc2cccs2)C2CCCC2)ccc1-n1cnnn1 | 0 | -6 | 1 | -1 | / | /
O=C1Nc2ccccc2N(O)N1c1cccc(Br)c1 | 0 | -3 | 7.7* | 6 | 0 | 3
OC(CNC1CCCC1)COc1ccc2c(c1)CCC2 (centres undefined) | 0 | 9 | 12* | -8 | -1 | -10
CC(=O)N1CCc2cc(Br)cc(S(=O)(=O)Nc3ccc(Cl)cc3)c21 | 0 | 7 | 0 | -2 | / | /
Cc1ccnc(NC(=O)C2(c3cccs3)CCOCC2)c1 | 0 | 20 | 5.3* | -7 | -1 | -5
COc1ccc(O)c(C(=O)CC(=O)c2ccccc2Cl)c1 | 0 | 15 | -3 | -10 | / | /
COc1cc(OC)cc(C(=O)NC(=S)Nc2ccc(-c3nc4ccccc4s3)c(O)c2)c1 | 0 | -29 | 0 | 2 | / | /
Cc1cccc2cc(CN(Cc3cccs3)C(=O)C3CC3)c3nnnn3c12 | 1 | -3 | -1 | 9 | / | /
COC(=O)c1ccc2c(c1)C(=O)/C(=C/c1cc(OC)c(OC)c(OC)c1)O2 | 0 | -8 | 1 | 5 | / | /
CN1C(=O)c2ccc(C(=O)Nc3ccc(Br)cc3C(=O)O)cc2C1=O | 0 | 9 | 7.9* | -2 | 0 | 2
CCOC(=O)c1c(C)oc2nc(CCl)[nH]c(=O)c12 | 0 | 4 | 12* | -4 | -1 | -9
Cc1ccc(C2=N/C(=C\c3ccc(OCc4ccccc4)cc3)C(=O)O2)cc1[N+](=O)[O-] | 0 | 4 | -1 | 4 | / | /
COc1ccc(NC(=O)C(=O)NNC(=O)c2cccc(OC)c2)cc1 | 0 | -3 | 6.1* | -6 | 0 | 4
CCOC(CNc1nc(OC)cc(OC)n1)(OCC)c1ccccn1 | 0 | 1 | 5.0* | -4 | 1 | 5
O=C(N/N=C/c1cccc(Br)c1)C1CC(=O)N(c2ccccc2)C1 (centres undefined) | 2.8* | 6 | 5.3* | 13 | 1 | 5
COc1ccc2nc(N3CCN(CCNC(=O)c4ccc(Cl)s4)CC3)sc2c1 | 0 | -36 | 0 | 7 | / | /
Cc1cc(C)nc(SCC(=O)NC(C)(C)C)n1 | 0 | -1 | 0 | 16 | / | /
CC(=O)Nc1sc(N/N=C/c2cccc(Cl)c2)nc1-c1cccs1 | 0 | 9 | 7.5* | 9 | 0 | 4
COc1ccc2c(-c3csc(N)n3)c[nH]c2c1 | 0 | 14 | 8.4* | -2 | 0 | 6
Cc1ccc(SCC(=O)OCC(=O)NC2CC2)cc1 | 0 | 4 | 2 | -1 | / | /
